We go through twelve molecules from PubChem BioAssay.

Entries with a potency or affinity are not part of this list. Records with an inconclusive call do not appear. Calls of active or inactive are those of the source.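 How the source made its calls: active means falling signal with fitted half-maximal potency no higher than twice the top valid tested dose; inconclusive means poor fit quality, or flat fit spanning -70% to -30%; inactive means potency over limit, rising signal, or flat fit inside 30%.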

This assay can be described thus: fungal growth arrest, C. neoformans – Alamar Blue, cherry-picks, dose response (AID 686998). Particulars: Cryptococcus neoformans growth, 24 h; series mostly up to 35 µM. (In general: The colour change of resazurin is a common sign of viable cells or microbes.)
Turning to `C[C@@H]1CN([C@@H](C)CO)C(=O)c2cccc(NC(=O)C3CC3)c2O[C@@H]1CN(C)C`, the outcome was inactive.
Regarding `C[C@H]1CCCCO[C@H](CN(C)C(=O)c2ccncc2)[C@@H](C)CN([C@@H](C)CO)C(=O)c2cc(NC(=O)Cc3ccccc3)ccc2O1`, the outcome was inactive.
`O=C(O)C/C(=C\c1cccc(NC(=O)c2ccccc2Cl)c1)c1nc2ccccc2s1`: the outcome was inactive.
As to `C[C@@H]1CN([C@@H](C)CO)C(=O)c2cccc(NC(=O)Nc3ccccc3)c2O[C@H]1CN(C)S(=O)(=O)c1cn(C)cn1`, the result was inactive.
Regarding `O=C(CN(c1ccccc1)S(=O)(=O)c1ccc(F)cc1)NC1CCS(=O)(=O)C1` (configuration not stated), the result was inactive.
`Cc1ccc(C)c(NC(=O)C2(C)CCCN2C(=O)C(C)C)c1` (configuration not stated): the molecule was called inactive.
For the molecule `COc1ccc(CN(C)C[C@@H]2Oc3c(NC(=O)Nc4cccc5ccccc45)cccc3C(=O)N([C@@H](C)CO)C[C@@H]2C)cc1`, the result was inactive.
For `C[C@H](CO)N1C[C@H](C)[C@H](CN(C)C(=O)Nc2cccc3ccccc23)Oc2ccc(NC(=O)Nc3ccccc3)cc2C1=O`, the molecule was called inactive.
`C[C@@H]1CCCCO[C@H](CN(C)C(=O)Nc2ccc(F)cc2)[C@H](C)CN([C@@H](C)CO)C(=O)c2cc(NS(=O)(=O)c3ccc(Cl)cc3)ccc2O1`: the result was inactive.
For `CCS(CC)=NS(=O)(=O)c1ccc(NC(C)=O)cc1`, the molecule was classed as inactive.
`Cc1ccc(NC(=O)C2(C)CCN2C(=O)CC2CC2)cc1C` (configuration not stated): the outcome was inactive.
The entry for `CCNC(=O)Nc1ccc2c(c1)C(=O)N(C)[C@H]1CC[C@H](CC(=O)N[C@@H](C)c3ccccc3)O[C@H]1CO2` is “inactive”.
